For 3 compounds, outcome and AC50 results are on record in PubChem BioAssay AID2284364 (EPA ToxCast).

“And” between values parts separate entries of the source, which are not always exact repeats. Equal values may be shown once. The source made the active and inactive calls. The calls were made as follows: active = hit-call score of the fitted dose curve at least 0.9, where 1 is the maximum; inactive = score below 0.9.

Chain of Peroxisome proliferator-activated receptor gamma (Homo sapiens) (P37231 whole entry, looked up): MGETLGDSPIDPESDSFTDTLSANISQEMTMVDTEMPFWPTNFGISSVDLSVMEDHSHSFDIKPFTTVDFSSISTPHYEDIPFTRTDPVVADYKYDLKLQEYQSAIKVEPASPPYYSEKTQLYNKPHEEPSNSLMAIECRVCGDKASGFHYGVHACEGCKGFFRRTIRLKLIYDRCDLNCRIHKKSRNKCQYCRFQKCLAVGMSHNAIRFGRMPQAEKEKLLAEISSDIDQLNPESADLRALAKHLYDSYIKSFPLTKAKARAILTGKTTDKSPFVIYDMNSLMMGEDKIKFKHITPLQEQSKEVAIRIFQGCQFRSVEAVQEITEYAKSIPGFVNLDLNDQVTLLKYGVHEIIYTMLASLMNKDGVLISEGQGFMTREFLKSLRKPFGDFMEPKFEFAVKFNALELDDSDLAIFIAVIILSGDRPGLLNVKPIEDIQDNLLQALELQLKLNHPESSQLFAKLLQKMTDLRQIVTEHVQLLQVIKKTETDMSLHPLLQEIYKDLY

This experiment addresses Peroxisome proliferator-activated receptor gamma (Homo sapiens) (UniProt P37231). Nature of the experiment: ERF_US_NR_hPPARG: Eurofins (ERF) Nuclear Receptor (NR) Cell Based Protein-Protein Interaction LeadHunter Assay for human Peroxisome Proliferator-activated Receptor-gamma (PPARg) Agonism. As for the experimental part: ERF_US_NR_hPPARG is a cell-based, single-readout assay that uses extracted gene-proteins in a cell-line assay. Measurements were taken 5 hours after chemical dosing in a 384-well plate. See PPARgamma Human NHR Cell Based Agonist Protein-Protein Interaction Assay, DiscoverX.ERF_US_NR_hPPARG is an assay component calculated from the ERF_US_NR_hPPARG assay. It is designed to measure […] using a type of binding reporter as detected by scintillation counting with radiometry technology.Data from the assay component ERF_US_NR_hPPARG was analyzed at the assay endpoint, ERF_US_NR_hPPARG, in the positive analysis fitting direction relative to DMSO as the negative control and baseline of activity. Using a type of binding reporter, gain-of-signal activity can be used to understand changes in binding as they relate to gene PPARG. To generalize the intended target to other relatable targets, this assay endpoint is annotated to the nuclear receptor intended target family, where the subfamily is non-steroidal.
Cells were seeded in a total volume of 20 uL into white walled, 384-well microplates and incubated at 37C overnight prior to testing.Briefly, intermediate dilution of sample stocks was performed to generate 5X sample in assay buffer. 5 uL of 5X sample was added to cells and incubated at 37C for 300 minutes. Final assay vehicle concentration was 1%. The results are expressed as a percent efficacy of the control ligand.
Turning to `O=C(O)CCC(F)(F)C(F)(F)C(F)(F)F`, the outcome was inactive.

Turning to `NC(=O)c1nc(-c2cccc(-c3cc(F)ccc3OCC(F)(F)C(F)(F)F)c2)n[nH]1`, the outcome was inactive. In the case of `O=C(CC(=O)C(F)(F)C(F)(F)C(F)(F)F)c1cccs1`, the AC50 (in general, the concentration at which the activity in the assay is half-maximal) is 21.7 µM (active) and 23.7 µM (active).
